# Reference: PubChem BioAssay (Tox21)
# Where “and” joins values, the source holds several entries; their conditions need not be identical. Equal entries are not always repeated. Results filed as inconclusive are left out. Where a call stands in place of a potency, no number is given. Calls of active or inactive are those of the source. Unless noted, the call rests on the fitted dose curve; in most records, active means well fitted curve in the direction sought with a large enough effect in the repeat runs; inconclusive means weak or mixed curves; inactive means no such curve, though single readings can be large; an effect the other way counts as inactive or inconclusive.
# What was measured:
# [1] = target: Progesterone receptor (Homo sapiens) (UniProt P06401); assay: qHTS assay to identify small molecule agonists of the progesterone receptor (PR) signaling pathway (AID 1346784; calls by dose curve; further: nearly all actives have a fitted effect of over 30% in size; further: potency means the concentration at half of the fitted maximal effect)
# Procedure, shortened: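 Beta-lactamase reporter read-out: after 16 hr compound treatment at 37C and a further 2 hr at room temperature with LiveBLAzer B/G FRET substrate, fluorescence was measured in PR-UAS-bla HEK 293T cells grown in 2% charcoal-stripped serum.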
# [2] = qHTS assay to identify small molecule antagonists of the TGF-beta/Smad signaling pathway - cell viability counter screen (AID 1346824); further: nearly all actives have a fitted effect of over 50% in size
# Procedure, shortened: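 Cytotoxicity counter-screen run in the same wells as the beta-lactamase Smad reporter read: CellTiter-Glo luminescence after 30 min at room temperature. HEK 293T SBE-bla cells had 5 hr compound exposure at 37 C with TGF-beta1 (0.25 ng/mL stock).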
# [3] = qHTS assay to identify small molecule agonists of the TGF-beta/Smad signaling pathway - cell viability counter screen (AID 1346829); further: nearly all actives have a fitted effect of over 45% in size; further: potency means the concentration at half of the fitted maximal effect
# Procedure, shortened: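 Same-well cytotoxicity: CellTiter-Glo added after the 2 hr room-temperature beta-lactamase substrate step, luminescence measured 30 min later; cells had 5 hr of compound at 37 C.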
# [4] = qHTS assay to identify small molecule agonists of the TGF-beta/Smad signaling pathway (AID 1346859; active means well fitted activation curve with a large enough effect in the signal ratio in the repeat runs, not every such curve was filed as active; the % refers to the signal ratio; further: series mostly up to about 77 µM)
# Procedure, shortened: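 SBE-bla HEK 293T, 4,000 cells/well, plated o/n; cpd in DMSO, 5 hr, 37 C/5% CO2; B/G FRET substrate 2 hr RT; ex 405, em 460/530 nm.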
# [5] = target: Thyrotropin-releasing hormone receptor (Homo sapiens) (UniProt P34981); assay: qHTS assay to identify small molecule antagonists of the thyrotropin-releasing hormone receptor (TRHR) signaling pathway (AID 1346877; active means well fitted inhibition curve with a large enough effect in the repeat runs, not every such curve was filed as active; further: potency means the concentration at half of the fitted maximal effect)
# Procedure, shortened: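 Antagonist mode: after a 5 min room-temperature compound exposure, cells were stimulated with 1 nM (final) TRH. Dye-loaded TRHR-HEK293 cells were used, and calcium-dependent fluorescence was followed for 3 min, with 15-point titrations run in triplicate.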
# [6] = target: Thyrotropin-releasing hormone receptor (Homo sapiens) (UniProt P34981); assay: qHTS assay to identify small molecule agonists of the thyrotropin-releasing hormone receptor (TRHR) signaling pathway (AID 1346891; calls by dose curve; further: series mostly up to about 58 µM)
# Procedure, shortened: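 Intracellular calcium rise, read as fluorescence every second for 3 min, served as the agonist signal in dye-loaded HEK293 cells expressing TRHR; each compound ran at 15 concentrations in triplicate.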
# [7] = Human pregnane X receptor (PXR) small molecule agonists, qHTS cell viability counter screen (AID 1346977); further: nearly all actives have a fitted effect of over 50% in size; further: potency means the concentration at half of the fitted maximal effect
# Procedure, shortened: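 PXR-Luc HepG2, 2,000 cells/well, 5% charcoal-stripped FBS; 5hr settle; cpd 24hr, 37C/5% CO2; CellTiter-Fluor at 23hr, read 1hr later (fluorescence).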
# [8] = target: Progesterone receptor (Homo sapiens) (UniProt P06401); assay: qHTS assay to identify small molecule antagonists of the progesterone receptor (PR) signaling pathway (AID 1346795; active means well fitted inhibition curve with a large enough effect in the signal ratio in the repeat runs, not every such curve was filed as active; the % refers to the signal ratio; further: potency means the concentration at half of the fitted maximal effect)
# Procedure, shortened: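 Read-out is fluorescence from the LiveBLAzer B/G FRET substrate, cleaved by a UAS-controlled beta-lactamase in PR-UAS-bla HEK293T cells after 16 hr exposure to compound plus 1 nM promegestone (final), followed by 2 hr at room temperature.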
# [9] = qHTS assay to identify small molecule antagonists of the progesterone receptor (PR) signaling pathway - cell viability counter screen (AID 1346798);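 further: HEK293T PR-UAS-bla cells stimulated with the agonist R5020; series mostly up to about 92 µM; nearly all actives have a fitted effect of over 50% in size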
# Procedure, shortened: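 HEK293T PR-UAS-bla, 2% charcoal-stripped FBS; 4 hr pre-plate; cpd + R5020, 16 h 37C; LiveBLAzer read first; then CellTiter-Glo 30 min RT, luminescence.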
# [10] = qHTS assay to identify small molecule agonists of the progesterone receptor (PR) signaling pathway - cell viability counter screen (AID 1346799; calls by dose curve; further: nearly all actives have a fitted effect of over 45% in size; further: potency means the concentration at half of the fitted maximal effect)
# Procedure, shortened: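 Luminescence from CellTiter-Glo, added after the beta-lactamase FRET read in the same wells, gave cytotoxicity in PR-UAS-bla HEK293T cells treated with compounds for 16 hr at 37C.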
# Sequence of Progesterone receptor (Homo sapiens) (P06401 whole entry, looked up): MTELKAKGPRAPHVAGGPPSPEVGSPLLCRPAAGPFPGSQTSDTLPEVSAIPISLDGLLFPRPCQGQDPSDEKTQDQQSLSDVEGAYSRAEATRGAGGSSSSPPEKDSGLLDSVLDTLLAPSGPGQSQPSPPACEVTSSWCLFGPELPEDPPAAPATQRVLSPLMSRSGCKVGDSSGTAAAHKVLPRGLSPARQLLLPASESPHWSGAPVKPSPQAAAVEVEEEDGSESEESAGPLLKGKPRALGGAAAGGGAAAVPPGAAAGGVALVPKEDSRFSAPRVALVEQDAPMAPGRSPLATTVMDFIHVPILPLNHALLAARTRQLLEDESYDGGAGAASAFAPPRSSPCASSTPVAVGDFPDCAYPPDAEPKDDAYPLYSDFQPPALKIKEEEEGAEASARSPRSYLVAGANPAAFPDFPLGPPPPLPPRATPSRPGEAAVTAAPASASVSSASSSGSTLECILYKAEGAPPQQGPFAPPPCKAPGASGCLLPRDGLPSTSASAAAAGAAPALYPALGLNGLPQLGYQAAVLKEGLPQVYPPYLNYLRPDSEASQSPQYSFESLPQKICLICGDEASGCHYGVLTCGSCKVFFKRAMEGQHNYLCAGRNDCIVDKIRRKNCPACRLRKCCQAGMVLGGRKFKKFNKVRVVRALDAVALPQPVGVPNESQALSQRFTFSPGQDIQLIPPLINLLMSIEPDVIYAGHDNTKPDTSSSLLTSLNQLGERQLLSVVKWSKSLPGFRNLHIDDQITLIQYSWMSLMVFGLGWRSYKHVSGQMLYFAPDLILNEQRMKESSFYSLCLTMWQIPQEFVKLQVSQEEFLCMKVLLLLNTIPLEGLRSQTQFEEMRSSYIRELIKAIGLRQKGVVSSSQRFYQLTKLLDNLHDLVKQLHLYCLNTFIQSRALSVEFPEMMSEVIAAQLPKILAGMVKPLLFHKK
# Sequence of Thyrotropin-releasing hormone receptor (Homo sapiens) (P34981 whole entry, looked up): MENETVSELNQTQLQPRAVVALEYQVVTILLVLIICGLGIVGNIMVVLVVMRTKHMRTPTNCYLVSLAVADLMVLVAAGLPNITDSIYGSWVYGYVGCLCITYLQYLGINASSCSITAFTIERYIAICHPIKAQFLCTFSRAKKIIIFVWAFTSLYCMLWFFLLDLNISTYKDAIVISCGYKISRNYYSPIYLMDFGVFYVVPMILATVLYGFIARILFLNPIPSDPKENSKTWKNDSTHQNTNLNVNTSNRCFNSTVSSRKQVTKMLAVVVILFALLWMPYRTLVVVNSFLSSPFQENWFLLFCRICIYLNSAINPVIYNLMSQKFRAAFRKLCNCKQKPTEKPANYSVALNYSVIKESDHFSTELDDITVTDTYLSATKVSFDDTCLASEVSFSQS
Structure (SMILES),Potency [1],Potency [2],Potency [3],outcome [4],Potency [5],Potency [6],Potency [7],Potency [8],Potency [9],Potency [10]
Cn1cc(C2=C(c3cn(C4CCN(Cc5ccccn5)CC4)c4ccccc34)C(=O)NC2=O)c2ccccc21,inactive,inactive,inactive,–,–,–,–,–,–,–
CCCCCCCCCCCCBr,inactive,inactive,–,inactive,inactive,inactive,inactive,–,–,–
O=[N+]([O-])c1cc([N+](=O)[O-])c2ccccc2c1,inactive,inactive,–,–,inactive,inactive,–,–,–,–
CN(C)CCc1c[nH]c2cccc(O)c12,inactive,inactive,inactive,inactive,–,–,–,–,–,–
CC(C)(COCC1CO1)COCC1CO1 (stereo unspecified),–,inactive,inactive,inactive,inactive,inactive,inactive,inactive,inactive,inactive
Nc1c(Oc2ccccc2)cc(O)c2c1C(=O)c1ccccc1C2=O,–,inactive,inactive,inactive,inactive,inactive,–,inactive,inactive,inactive
C=CC(=O)OCCCCOC(=O)C=C,–,inactive,inactive,inactive,inactive,inactive,–,inactive,inactive,inactive
CCOC(=O)OC1=C(c2cc(C)ccc2C)C(=O)NC12CCC(OC)CC2 (stereo unspecified),–,inactive,inactive,inactive,inactive,inactive,inactive,inactive,inactive,inactive
c1ccc(OCC2CO2)cc1 (stereo unspecified),–,inactive,inactive,inactive,–,–,inactive,inactive,inactive,inactive
Cc1ccc(C(=O)Cl)cc1,–,inactive,inactive,inactive,inactive,inactive,inactive,inactive,inactive,inactive
COP(=S)(OC)Oc1cc(Cl)c(Br)cc1Cl,inactive,inactive,inactive,inactive,inactive,inactive,–,–,–,–
CCc1ccccc1C,–,inactive,inactive,inactive,–,–,inactive,inactive,inactive,inactive
Cn1[nH]nnc1=S,inactive,inactive,inactive,inactive,inactive,inactive,inactive,–,–,–
CC(C)CBr,–,inactive,inactive,inactive,inactive,inactive,inactive,inactive,inactive,inactive
ClC1=C(Cl)[C@]2(Cl)[C@H]3[C@H]([C@H]4C=C[C@H]3C4)[C@@]1(Cl)C2(Cl)Cl,inactive,inactive,inactive,inactive,inactive,inactive,inactive,–,–,–
BrC(Br)C(Br)(Br)Br,–,inactive,inactive,inactive,34 µM (active),inactive,inactive,inactive,inactive,inactive
ClC1=C(Cl)C2(Cl)C3C(Cl)C(Cl)CC3C1(Cl)C2(Cl)Cl (stereo unspecified),–,inactive,48.8 µM (active),inactive,inactive,–,–,4.31 µM (active) and 21.7 µM (active),inactive,48.4 µM (active) and 61.1 µM (active)
Cc1ccc(OP(=O)(Oc2ccccc2)Oc2ccccc2)cc1,–,inactive,inactive,inactive,inactive,inactive,inactive,15.6 µM (active),inactive,inactive
O=c1c(C2CC(c3ccc(-c4ccc(Br)cc4)cc3)Cc3ccccc32)c(O)sc2ccccc12 (stereo unspecified),inactive,inactive,inactive,inactive,inactive,inactive,18.8 µM (active),–,–,–
C[C@]12Cc3nonc3C[C@@H]1CC[C@@H]1[C@@H]2CC[C@@]2(C)[C@H]1CC[C@]2(C)O,1.19 µM (active),–,–,inactive,inactive,inactive,inactive,–,–,–
O=c1[nH]c2ccccc2n1CCCN1CCC(n2c(=O)[nH]c3cc(Cl)ccc32)CC1,inactive,inactive,inactive,inactive,–,–,26.6 µM (active),–,–,–
CC(C)[C@H](C(=O)OC(C#N)c1cccc(Oc2ccccc2)c1)c1ccc(OC(F)F)cc1 (stereo partly specified),inactive,inactive,inactive,inactive,inactive,inactive,inactive,–,–,–
ClCCN1CCOCC1,–,inactive,inactive,inactive,inactive,inactive,inactive,inactive,inactive,inactive
CC(=O)/C=C/c1ccc2c(c1)OCO2,inactive,inactive,inactive,inactive,–,–,–,–,–,–
O=C(CCCN1CCC2(CC1)C(=O)NCN2c1ccccc1)c1ccc(F)cc1,–,inactive,inactive,inactive,–,–,6.68 µM (active),inactive,inactive,inactive
c1ccc2c(c1)[nH]c1cnccc12,–,inactive,inactive,inactive,inactive,inactive,inactive,27.3 µM (active),inactive,inactive
